Source: PubChem BioAssay
Shown are actives, neighbours in structure and some others; about 2.2% of the full set was active somewhere.
Ba/F3 V617F tox – reduced viability of JAK2V617F-dependent Ba/F3 cells, primary screen, JAK2V617F inhibitor project, cell-based, Ba/F3 EpoR-JAK2V617F, luminescence; 220,000 tested, 1.1% active; ATP luminescence; inhibition, % at 5.6 µM;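 active = inhibition above the campaign mean plus 3 SD over all tested compounds, cut at about 24% in these data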;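 also: cytokine-independent growth of Ba/F3 cells driven by EpoR plus mutant JAK2; 0% = DMSO-treated cells and 100% = JAK inhibitor I control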
aSyn 5UTR inh – MLPCN primary screen, SNCA 5' untranslated region | alpha-synuclein 5'UTR reporter, inhibitor activity | inhibition, % (tested at 7.5 µM) | 300,000 tested, 0.82% active | AID 1813, 2009; in the data active = inhibition above about 60%;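 also: H4 neuroglioblastoma cells stably carrying SNCA 5'UTR luciferase fusion; 0% = DMSO wells and 100% = positive control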
IEC-6 cytotox – cytotoxicity in IEC-6 intestinal epithelial cells, primary screen, cytotoxicity control for KLF5 inhibitor project, cell-based, luminescence; IEC-6 cytotoxicity, luminescence viability; inhibition, % at 5 µM; 290,000 tested, 0.78% active; in the data active = inhibition above about 22%;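 also: 0% = plate median of test compound wells and 100% = cytotoxic reference compound wells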
BaF3 parental – parental Ba/F3 cell viability inhibition, counter-screen for JAK2V617F inhibitor project, murine pro-B, CellTiter-Glo luminescence; CellTiter-Glo ATP luminescence; 220,000 tested, 1.1% active; AID 1486, 2009; inhibition, % at 5.6 µM;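 active = inhibition above a per-campaign cutoff, the mean inhibition of all tested compounds plus 3 SD, cut at about 27% in these data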;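 also: 0% = DMSO wells and 100% = JAK Inhibitor I control wells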
KLF5 inh – KLF5 expression inhibitors, primary screen, DLD-1 cells, luminescence; DLD-1 KLF5 promoter-luciferase reporter; inhibition, % at 5 µM; 290,000 tested, 0.23% active; AID 1700, 2009;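 active = inhibition above a per-plate limit of that plate's mean compound inhibition plus 3 SD, cut at about 60% in these data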;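 also: 0% = DMSO wells and 100% = LY294002 at 200 µM; higher means less KLF5 promoter-driven luciferase light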
APP 5UTR inh – inhibitors of APP translation via 5'UTR reporter, primary screen, APP 5'UTR luciferase, SH-SY5Y cells; inhibition, % at 2 µM; AID 1285, 2008; 190,000 tested, 0.82% active; SH-SY5Y APP 5'UTR-luciferase reporter, luminescence;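 active = inhibition above a set limit, derived from the sample mean plus 3 SD, cut at about 45% in these data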
The depositor's hits bear a star.

How did O=C1c2ccc(Br)cc2C(=O)N1c1ccc(Cc2ccncc2)cc1 do in these assays?
Ba/F3 V617F tox: 0; IEC-6 cytotox: -1; BaF3 parental: 2; KLF5 inh: 12; APP 5UTR inh: 16

Results for CCC(C)Nc1nc(N)c([N+](=O)[O-])c(Nc2cc(OC)ccc2OC)n1 (stereo not given) ?
Ba/F3 V617F tox: 1; aSyn 5UTR inh: 97*; IEC-6 cytotox: 6; BaF3 parental: -1; KLF5 inh: 6

Results for COc1cc(/C=N/NC(=S)Nc2cccc(C(=O)O)c2)ccc1O ?
Ba/F3 V617F tox: 5; aSyn 5UTR inh: 70*; IEC-6 cytotox: 7; BaF3 parental: 6; KLF5 inh: 29; APP 5UTR inh: 12

What do the screens show for `CCCc1n(CC(O)COCc2ccccc2)c2ccccc2[n+]1C` (stereo not given)?
Ba/F3 V617F tox: 18; aSyn 5UTR inh: 11; IEC-6 cytotox: -5; BaF3 parental: 34*; KLF5 inh: 9; APP 5UTR inh: 5

Results for O=C(/C=C/c1cccc(F)c1)N1CCN(c2ncccn2)CC1 ?
Ba/F3 V617F tox: 0; aSyn 5UTR inh: -37; IEC-6 cytotox: -5; BaF3 parental: 5; KLF5 inh: -57; APP 5UTR inh: -6

Results for Cc1cc(-c2ccccc2)cc(-c2ccccc2)[n+]1C ?
Ba/F3 V617F tox: 73*; IEC-6 cytotox: 4; BaF3 parental: 68*; KLF5 inh: -6; APP 5UTR inh: -4

What do the screens show for `Cc1ccc(CSc2nnc(SCC(=O)N/N=C/C=C/c3ccco3)s2)cc1`?
Ba/F3 V617F tox: -1; aSyn 5UTR inh: 52; IEC-6 cytotox: 0; BaF3 parental: 8; KLF5 inh: 12; APP 5UTR inh: 22

Results for Cc1cccc(COC(=O)Nc2ccc(NC(=O)c3ccccc3Cl)cc2)c1 ?
aSyn 5UTR inh: 18; IEC-6 cytotox: 4; KLF5 inh: -7

What do the screens show for `COc1ccc(CNC(=O)Cn2cccc2C(=O)c2ccccc2)cc1`?
aSyn 5UTR inh: -69; IEC-6 cytotox: -1; KLF5 inh: -59

Results for Cn1c(O)c(C=NCC2CCNCC2)c(=O)n(C)c1=O ?
Ba/F3 V617F tox: 6; aSyn 5UTR inh: 25; IEC-6 cytotox: 1; BaF3 parental: 93*; KLF5 inh: -7; APP 5UTR inh: -4

How did O=C(CNC(=O)c1ccccc1O)N/N=C/c1cc(Br)ccc1OC(=O)/C=C/c1ccco1 do in these assays?
Ba/F3 V617F tox: -1; aSyn 5UTR inh: 68*; IEC-6 cytotox: -5; BaF3 parental: 3; KLF5 inh: 15; APP 5UTR inh: 24

Results for COc1ccc(CNC[C@@H](CCCCN(C)Cc2ccc(OC)cc2)N2C[C@H](c3ccccc3)N(CCc3ccc(Cl)c(Cl)c3)C(=O)C2=O)cc1 ?
Ba/F3 V617F tox: 2; aSyn 5UTR inh: 92*; IEC-6 cytotox: 1; BaF3 parental: 5; KLF5 inh: -7; APP 5UTR inh: 0

Results for CCS(=O)(=O)N1CCCC(c2nc(-c3cccc(OC)c3)no2)C1 (stereo not given) ?
Ba/F3 V617F tox: -3; aSyn 5UTR inh: -102; IEC-6 cytotox: 5; BaF3 parental: 96*; KLF5 inh: -33; APP 5UTR inh: -25

What do the screens show for `CCN(CC)c1ccc(C(=O)OCC(=O)Nc2cccc(S(=O)(=O)NC3=NCCCCC3)c2)cc1`?
Ba/F3 V617F tox: -2; aSyn 5UTR inh: 24; IEC-6 cytotox: 3; BaF3 parental: 5; KLF5 inh: -45; APP 5UTR inh: 9

Results for CCn1c(SCC(=O)Nc2ccccc2F)nnc1-c1ccoc1C ?
aSyn 5UTR inh: -15; IEC-6 cytotox: -2; KLF5 inh: -8

How did CCn1cc(S(=O)(=O)N2CCN(Cc3ccc(F)cc3)CC2)cn1 do in these assays?
Ba/F3 V617F tox: -3; aSyn 5UTR inh: 21; IEC-6 cytotox: 0; BaF3 parental: 8; KLF5 inh: -13; APP 5UTR inh: -7

What do the screens show for `CCCCn1c(=O)c(C(=O)N/N=C/c2ccc(F)cc2)c(O)c2ccccc21`?
Ba/F3 V617F tox: -1; aSyn 5UTR inh: -16; IEC-6 cytotox: 3; BaF3 parental: 80*; KLF5 inh: -21; APP 5UTR inh: 23

Results for CN1Cc2c(N3CCOCC3)nc3sc(C(=O)c4ccc(Br)cc4)c(N)c3c2CC1(C)C ?
Ba/F3 V617F tox: 5; aSyn 5UTR inh: 105*; IEC-6 cytotox: -2; BaF3 parental: 0; KLF5 inh: -5

Results for C[C@@H](C(=O)N1CCN(C(=O)OC(C)(C)C)CC1)n1cc(-c2cn([C@@H](C)C(=O)N3CCN(C(=O)OC(C)(C)C)CC3)nn2)nn1 ?
aSyn 5UTR inh: -13
